Reference: PubChem BioAssay (NCATS)
Records with an inconclusive call do not appear. The source made the active and inactive calls. Calls come from the whole dose curve; as a rule, active = well fitted inhibition curve with a large enough effect; inconclusive = small, poorly fitted or top-dose-only effect; inactive = no such curve, though single readings can be large or run the other way.

assay: Primary qHTS for small molecule stabilizers of the endoplasmic reticulum resident proteome: Secreted ER Calcium Modulated Protein (SERCaMP) assay (AID 1508630); settings: SH-SY5Y GLuc-SERCaMP (Gaussia luciferase released on ER calcium loss) secretion, thapsigargin, luminescence; series mostly up to 38.4 µM
Method in brief: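 GLuc-SERCaMP-expressing SH-SY5Y cells, pretreated 16 h with compound, are challenged with thapsigargin to empty ER calcium stores; after 4 h, coelenterazine is added directly to the medium and luminescence is imaged.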

Potency, inactive:
CC1(C)Oc2ccc3ccc(=O)oc3c2CC1=O
CC1CCC2=C1C[C@H](C(C)(C)O)CC[C@@H]2C (stereo partly drawn)
CN1CCN(c2ccc(Nc3c4ccccc4nc4ccccc34)cc2)CC1
CC(=O)[C@@]1(O)[C@H](O)CC2C3CCC4CC(O)CC[C@]4(C)C3CC[C@@]21C (stereo partly drawn)
COc1ccccc1/C=C\C(=O)OC[C@@H]1CCCN2CCCC[C@H]12
COc1c2ccoc2nc2c(OC)c(O[C@@H]3O[C@H](C)[C@@H](O)[C@@H](O)[C@H]3O)ccc12
COc1c(C=O)c(=O)[nH]c2c(OC)cccc12
CC1(C)CCC[C@@]2(C)C1CC[C@@](C)(O)[C@@H]2CC[C@@](C)(O)C1CO1 (stereo partly drawn)
O=C(O)C1CCC[C@@H]2[C@@H]3CC(CN12)[C@@H]1CCCCN1C3 (stereo partly drawn)
COC(C)C(C(=O)OCC1=CCN2CC[C@H](O)[C@@H]12)C(C)C (stereo partly drawn)
COC1=C[C@@H](C)C2CC3OC(=O)C[C@H]4C(C)=C(OC)C(=O)C([C@@]2(C)C1=O)[C@@]34C (stereo partly drawn)
COc1cc2oc(=O)c3c4c(cc5ccc(c1CCN(C)C)c2c53)OCO4
COc1cc2c(cc1O)-c1ccccc1CN(C)C2
CCCCN(CC)CCOc1cccc2ccccc12
c1cnc2c(-c3nccc4c3[nH]c3ccccc34)cccc2c1
C[C@@]12CC(=O)C3=C(CCCC3=O)N1CCc1ccccc12
CC(=O)C1(C)CC2(CC(C)(C)OC2=O)C(=O)O1 (stereo not drawn)
Cc1nc2[nH]c(=O)[nH]c(=O)c2[nH]1
